According to PubChem BioAssay (NCI):
Several values for one entry are separate records, joined by “and”; a condition that tells them apart may be missing. Identical values can stand only once. About 83,000 compounds went through this panel and 20% of them were active in at least one assay; those are over-represented in the sample as a whole.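 Results are percent growth after 48 hours of single-concentration exposure. 100 means growth as in untreated cells, lower positive values show inhibition; negative values down to -100 show cell death.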 Activity calls are given as the source filed them. The calls were made as follows: active = growth percent below 10; inactive = the rest.

Key:
Assay in all cases: NCI-60 one-dose screen, 48 h (100 = growth as untreated, 0 = no growth, -100 = all killed)
HCT-15 colon = conditions: 10 µM unless noted
HT29 colon = conditions: 10 µM unless noted
SNB-75 CNS = conditions: 10 µM unless noted
SNB-19 CNS = conditions: 10 µM unless noted
U251 CNS = conditions: 10 µM unless noted
PC-3 prostate = conditions: 10 µM unless noted
SK-MEL-5 melanoma = conditions: 10 µM unless noted
LOX IMVI melanoma = conditions: 10 µM
SK-MEL-28 melanoma = conditions: 10 µM unless noted
UACC-62 melanoma = tested on: UACC-62 melanoma

Measured: growth

CC(=O)C[n+]1ccc(C)cc1Sc1ccccc1C
inactive: HCT-15 colon 97.1% | HT29 colon 99.1% | SNB-75 CNS 76% | SNB-19 CNS 91.1% | U251 CNS 93.3% | PC-3 prostate 91.8% | SK-MEL-5 melanoma 92% | LOX IMVI melanoma 86.6% | SK-MEL-28 melanoma 104%

Nc1ccn(C2CC(N)C(CO)O2)c(=O)n1 (stereo not drawn)
inactive: HCT-15 colon 71.4% | HT29 colon 81.3% | SNB-75 CNS 77.6% | SNB-19 CNS 68.2% | U251 CNS 80.9% | PC-3 prostate 74.8% | SK-MEL-5 melanoma 83.6% | LOX IMVI melanoma 75.4% | SK-MEL-28 melanoma 118%

C/C(=N\O)c1ccccn1
inactive: HCT-15 colon 102% | HT29 colon 97.3% | SNB-75 CNS 96.9% | SNB-19 CNS 95.2% | U251 CNS 88.8% | PC-3 prostate 94.3% | SK-MEL-5 melanoma 105% | LOX IMVI melanoma 99.1%

C=CCS(C)(=O)=O
inactive: HCT-15 colon 102% | HT29 colon 97.1% | SNB-75 CNS 94.1% | SNB-19 CNS 101% | U251 CNS 90.4% | PC-3 prostate 101% | SK-MEL-5 melanoma 104% | LOX IMVI melanoma 103% | SK-MEL-28 melanoma 106%

O=C(O)c1cc(I)ccc1O
inactive: HCT-15 colon 101% | HT29 colon 104% | SNB-75 CNS 81.8% | SNB-19 CNS 93.1% | U251 CNS 100% | PC-3 prostate 104% | SK-MEL-5 melanoma 103% | LOX IMVI melanoma 92% | SK-MEL-28 melanoma 113%

Nc1ccc(F)c(Cl)c1F
inactive: HCT-15 colon 111% | HT29 colon 108% | SNB-75 CNS 89.3% | SNB-19 CNS 110% | U251 CNS 116% | PC-3 prostate 84.1% | UACC-62 melanoma; 10 µM unless noted 103% | LOX IMVI melanoma 95.3%

C=C(C)COc1ccc(C(C)(C)C)cc1
inactive: HCT-15 colon 108% | HT29 colon 99.2% | SNB-75 CNS 94% | SNB-19 CNS 103% | U251 CNS 88.5% | PC-3 prostate 96.9% | SK-MEL-5 melanoma 104% | LOX IMVI melanoma 101% | SK-MEL-28 melanoma 108%

C=CCC(OC(C)=O)c1ccc(C(C)C)cc1 (stereo not drawn)
inactive: HCT-15 colon 107% | HT29 colon 92.5% | SNB-75 CNS 102% | SNB-19 CNS 101% | U251 CNS 122% | PC-3 prostate 99.1% | UACC-62 melanoma; 10 µM unless noted 105% | LOX IMVI melanoma 104% | SK-MEL-28 melanoma 120%

CCC(C)C1CCC(O)CC1 (stereo not drawn)
inactive: HCT-15 colon 104% | HT29 colon 105% | SNB-75 CNS 91.7% | SNB-19 CNS 112% | U251 CNS 98.8% | PC-3 prostate 100% | UACC-62 melanoma; 10 µM unless noted 104% | LOX IMVI melanoma 101% | SK-MEL-28 melanoma 106%

O=S(=O)(O)c1cccnc1
inactive: HCT-15 colon 114% | HT29 colon 117% | SNB-75 CNS 79.5% | SNB-19 CNS 96% | U251 CNS 113% | PC-3 prostate 102% | SK-MEL-5 melanoma 103% | LOX IMVI melanoma 108% | SK-MEL-28 melanoma 114%

CC(C)NC(=O)OCc1c(COC(=O)NC(C)C)c(-c2ccc(Cl)cc2)n2c1CCC2
inactive: HCT-15 colon 58.4% | HT29 colon 56% | SNB-75 CNS 34.1% | SNB-19 CNS 57.9% | U251 CNS 49% | PC-3 prostate 68.2% | SK-MEL-5 melanoma 68.1% | LOX IMVI melanoma 30.5% | SK-MEL-28 melanoma 84.7%

CN1CCCN(C(c2ccccc2)c2ccc(Br)cc2)CC1 (stereo not drawn)
inactive: HCT-15 colon 63.8% | HT29 colon 39.1% | SNB-75 CNS 38.5% | SNB-19 CNS 99.6% | U251 CNS 71.1% | PC-3 prostate 61.4% | SK-MEL-5 melanoma 60.3% | LOX IMVI melanoma 69.7% | SK-MEL-28 melanoma 64.9%

CN1CCCN(C(c2ccccc2)c2ccc(Cl)cc2)CC1 (stereo not drawn)
inactive: HCT-15 colon 85.9% | HT29 colon 86.6% | SNB-75 CNS 59% | SNB-19 CNS 117% | U251 CNS 97.2% | PC-3 prostate 86.5% | UACC-62 melanoma; 10 µM unless noted 106% | LOX IMVI melanoma 89.4% | SK-MEL-28 melanoma 103%

CCNc1ncnc2[nH]ncc12
inactive: HCT-15 colon 102% | HT29 colon 108% | SNB-75 CNS 88.9% | SNB-19 CNS 104% | U251 CNS 101% | PC-3 prostate 94.6% | SK-MEL-5 melanoma 101% | LOX IMVI melanoma 98% | SK-MEL-28 melanoma 111%

C=CC(C)(C)n1cc(C2=C(O)C(=O)C(c3cn(C(C)(C)C=C)c4ccccc34)=C(O)C2=O)c2ccccc21
inactive: HCT-15 colon 84.2% | HT29 colon 99.3% | SNB-75 CNS 67.8% | SNB-19 CNS 80.2% | U251 CNS 82.6% | PC-3 prostate 80.8% | UACC-62 melanoma; 10 µM 100% | LOX IMVI melanoma 97.2%
active: UACC-62 melanoma; 100 µM -85.8% and -96.5%

O=C(NCc1ccccc1)c1cccc([N+](=O)[O-])c1
inactive: HCT-15 colon 104% | HT29 colon 97.8% | SNB-75 CNS 101% | SNB-19 CNS 95.1% | U251 CNS 89.1% | PC-3 prostate 88.9% | SK-MEL-5 melanoma 103% | LOX IMVI melanoma 105% | SK-MEL-28 melanoma 114%

CCC12OC(COc3ccccc3)CN1CCN2c1ccccc1 (stereo not drawn)
inactive: HCT-15 colon 105% [100 µM] | HT29 colon 111% [100 µM] | SNB-75 CNS 84.4% [100 µM] | SNB-19 CNS 96.9% [100 µM] | U251 CNS 101% [100 µM] | PC-3 prostate 102% [100 µM] | SK-MEL-5 melanoma 104% [100 µM] | UACC-62 melanoma; 10 µM unless noted 89.5% [100 µM] | SK-MEL-28 melanoma 103% [100 µM]

CCOc1ccc(C(=O)O)cc1
inactive: HCT-15 colon 95.7% | HT29 colon 103% | SNB-75 CNS 89.2% | SNB-19 CNS 112% | U251 CNS 103% | PC-3 prostate 91.2% | UACC-62 melanoma; 10 µM unless noted 104% | LOX IMVI melanoma 98.7% | SK-MEL-28 melanoma 105%

CCOC(=O)CSCCC#N
inactive: HCT-15 colon 100% | HT29 colon 97.9% | SNB-75 CNS 97% | SNB-19 CNS 104% | U251 CNS 105% | PC-3 prostate 97.8% | UACC-62 melanoma; 10 µM unless noted 99.3% | LOX IMVI melanoma 96.3% | SK-MEL-28 melanoma 96.6%

CC(C)(C)CC1(C)NC(=O)NC1=O (stereo not drawn)
inactive: HCT-15 colon 110% | HT29 colon 107% | SNB-75 CNS 83.8% | SNB-19 CNS 110% | U251 CNS 111% | PC-3 prostate 106% | SK-MEL-5 melanoma 108% | LOX IMVI melanoma 102% | SK-MEL-28 melanoma 116%

C/C(=N\Nc1ccc([N+](=O)[O-])cc1[N+](=O)[O-])c1ccc(Br)cc1
inactive: HCT-15 colon 97.5% | HT29 colon 92.2% | SNB-75 CNS 104% | SNB-19 CNS 97.8% | U251 CNS 92.2% | PC-3 prostate 91.2% | SK-MEL-5 melanoma 100% | LOX IMVI melanoma 95.8% | SK-MEL-28 melanoma 107%

NNc1ncccn1
inactive: HCT-15 colon 106% | HT29 colon 91.8% | SNB-75 CNS 80.2% | SNB-19 CNS 111% | U251 CNS 102% | PC-3 prostate 106% | SK-MEL-5 melanoma 115% | LOX IMVI melanoma 96.9% | SK-MEL-28 melanoma 106%

CCOc1ccccc1NC(=O)CCl
inactive: HCT-15 colon 85.9% | HT29 colon 89.3% | SNB-75 CNS 88.3% | SNB-19 CNS 101% | U251 CNS 29% | PC-3 prostate 83.5% | UACC-62 melanoma; 10 µM unless noted 83.7% | LOX IMVI melanoma 85.3%

OCCOc1ccc(-c2cc(-c3ccccn3)nc(-c3ccccn3)c2)cc1
inactive: HCT-15 colon 19.1% | SNB-75 CNS 24.1% | SNB-19 CNS 20.6% | PC-3 prostate 20.1%
active: HT29 colon 4.07% | U251 CNS 4.7% | UACC-62 melanoma; 10 µM unless noted -44.8% | LOX IMVI melanoma -29.6%

O=S(=O)(O)C(C(I)I)S(=O)(=O)O
inactive: HCT-15 colon 110% | HT29 colon 118% | SNB-75 CNS 98.3% | SNB-19 CNS 113% | U251 CNS 96.3% | PC-3 prostate 95.7% | UACC-62 melanoma; 10 µM unless noted 110% | LOX IMVI melanoma 101% | SK-MEL-28 melanoma 114%

CC1(C)OC(=O)CC1=O
inactive: HCT-15 colon 110% | HT29 colon 93.5% | SNB-75 CNS 93.5% | SNB-19 CNS 105% | U251 CNS 83.2% | PC-3 prostate 81.5% | SK-MEL-5 melanoma 98.7% | LOX IMVI melanoma 96.9% | SK-MEL-28 melanoma 109%

C/C(O)=C(/C=N/C(=S)Nc1ccccc1)C(=O)Nc1ccccc1C
inactive: HCT-15 colon 96.7% | HT29 colon 105% | SNB-75 CNS 92.4% | SNB-19 CNS 93.9% | U251 CNS 95.4% | PC-3 prostate 86.5% | UACC-62 melanoma; 10 µM unless noted 79.4% | LOX IMVI melanoma 94.4% | SK-MEL-28 melanoma 110%

CN(C)c1ncnc2c1cnn2C
inactive: HCT-15 colon 113% | HT29 colon 109% | SNB-75 CNS 90.7% | SNB-19 CNS 99.1% | U251 CNS 101% | PC-3 prostate 85.2% | UACC-62 melanoma; 10 µM unless noted 92.9% | LOX IMVI melanoma 94.9% | SK-MEL-28 melanoma 112%

CCCCCCCCCCCCCCCCOc1ccccc1NC(=O)CC(C)=O
inactive: HCT-15 colon 113% | HT29 colon 97.9% | SNB-75 CNS 93.2% | SNB-19 CNS 104% | U251 CNS 99.3% | PC-3 prostate 75.4% | UACC-62 melanoma; 10 µM unless noted 78.7% | LOX IMVI melanoma 107% | SK-MEL-28 melanoma 103%

Oc1cccnc1CN1CCCC1
inactive: HCT-15 colon 95.3% | HT29 colon 108% | SNB-75 CNS 96.1% | SNB-19 CNS 104% | U251 CNS 94.8% | PC-3 prostate 89.7% | UACC-62 melanoma; 10 µM unless noted 102% | LOX IMVI melanoma 96.6% | SK-MEL-28 melanoma 107%

c1ccc(-c2ccc3ccccc3c2)cc1
inactive: HCT-15 colon 107% | HT29 colon 80.8% | SNB-75 CNS 107% | SNB-19 CNS 100% | U251 CNS 92.7% | SK-MEL-5 melanoma 96.4% | UACC-62 melanoma; 10 µM unless noted 95.4% | LOX IMVI melanoma 95.7% | SK-MEL-28 melanoma 107%

C=C1C(=O)C2CCC1C2 (stereo not drawn)
inactive: HCT-15 colon 99.8% | HT29 colon 102% | SNB-75 CNS 103% | SNB-19 CNS 107% | U251 CNS 109% | SK-MEL-5 melanoma 105% | UACC-62 melanoma; 10 µM unless noted 108% | LOX IMVI melanoma 106% | SK-MEL-28 melanoma 119%

COC1CC(OC(=O)c2ccc([N+](=O)[O-])cc2)C(COC(=O)c2ccc([N+](=O)[O-])cc2)O1 (stereo not drawn)
inactive: HCT-15 colon 100% | HT29 colon 121% | SNB-75 CNS 87.3% | SNB-19 CNS 101% | U251 CNS 97.2% | PC-3 prostate 89.8% | UACC-62 melanoma; 10 µM unless noted 98.1% | LOX IMVI melanoma 103% | SK-MEL-28 melanoma 101%
